Consider 35 compounds from PubChem BioAssay (NCI).

This is part of a sample that, as a whole, favours compounds with a hit. Of some 83,000 tested, about 20% had one in any assay.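 In brief: 96-well plates, 48 h treatment, single concentration, percent growth endpoint.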 Calls of active or inactive are those of the source. How the source made its calls: active means growth percent below 10; inactive means the rest.

The assay has as its system A498 renal. The experiment in a line: NCI-60 one-dose screen, 48 h (100 = growth as untreated, 0 = no growth, -100 = all killed). To be noted: 10 µM unless noted.
Turning to `Cc1ccc(NC(=O)c2ccc(CN3CCN(C)CC3)cc2)cc1Oc1ccc(-c2[nH]nc3ncnc(N)c23)cc1`, the growth is 94.3% (inactive).
The same measure for `CCCn1cnc2c(c1=N)C(c1ccc(Cl)cc1)c1sc3c(C)cccc3c1O2` (stereo not given): -13.1% (active); for `C=C(C=O)[C@@H]1CC[C@]2(C)[C@H](CC=C3[C@H]4[C@@H](C)[C@H](C)CC[C@]4(C(=O)OC)CC[C@]32C)[C@@]1(C)CCC#N`: 81.1% (inactive).
The same measure for `NC(N)=Nc1ccc(Oc2cccc(NC(N)=Nc3ccc(I)cc3F)c2)cn1`: 49% (inactive); for `Cc1occc1-c1nc2s/c(=C/c3ccc(-c4cc(C(F)(F)F)ccc4Cl)o3)c(=O)n2n1`: 105% (inactive).
The result for `C[C@H]1c2[nH]c3ccccc3c2C[C@H]2C(=O)N(CCCCCCC(=O)NO)CC(=O)N21` reads 83.2% (inactive); that for `COc1ccc(-c2cc(-c3ccc(Cl)cc3)c(C#N)c(=O)n2Cc2ccc(C(=O)O)cc2)cc1`, 83% (inactive).
Consider `O=C1[C@H]2Cc3c([nH]c4ccccc34)[C@@H](c3ccc(Cl)cc3)N2C(=O)CN1C1CCN(Cc2ccccc2)CC1`, for which the growth is 74.8% (inactive).
As to `COc1cc(-c2nn(C(C)(C)C)cc2-c2ccnc(NCCCNS(=O)(=O)c3ccc(C)cc3)n2)ccc1Cl`, the growth was 30.9% (inactive).
Regarding `CCCCNNC(=O)c1ccc(-c2cccc(F)c2F)cc1`, the growth was -6.27% (active).
As to `CC1(C)CC[C@]2(C(=O)N3CCOCC3)CC[C@]3(C)C(=CC[C@@H]4[C@@]5(C)C/C(=C/c6ccccn6)C(=O)C(C)(C)[C@@H]5CC[C@]43C)[C@@H]2C1`, the growth is -3.14% (active).
For `O=S(=O)(NCCNc1nccc(-n2cnc3ccccc32)n1)c1ccc(Br)cc1`, the growth is 76.3% (inactive).
The same measure for `CC1(C)CC[C@]23CC[C@]4(C)[C@H](CC[C@@H]5[C@@]6(C)CCCN(CO)C(C)(C)[C@@H]6CC[C@]54C)[C@H]2[C@H]1OC3`: 107% (inactive); for `O=C1[C@H]2Cc3c([nH]c4ccccc34)[C@@H](c3ccc(Br)cc3)N2C(=O)CN1C1CCN(CC2CCCCC2)CC1`: -15.4% (active).
The result for `COc1ccc([C@H]2c3[nH]c4ccccc4c3C[C@H]3C(=O)N(C4CCN(Cc5c(Cl)cccc5Cl)CC4)CC(=O)N23)c(OC)c1` reads 128% (inactive).
The same measure for `NS(=O)(=O)c1ccc(Nc2nc(Nc3ccccc3)nc3nnc(SCC(=O)NC4CCCCC4)n23)cc1`: 97.2% (inactive).
Consider `O=C(NNc1nc2cc(F)ccc2n2c(CN3CCC(O)C3)ccc12)c1cnccn1` (stereo not given), for which the growth was 26.2% (inactive).
The same measure for `CCN(CC)c1cn(-c2ccc(S(N)(=O)=O)cc2)nn1`: 83.4% (inactive); for `CC(=O)Nc1cccc(Nc2nc(N[C@@H](C)c3ccccc3)c3ccccc3n2)c1`: -33.5% (active).
The same measure for `COc1ccc(COc2ccc(/C=C3\C(=O)Nc4ccccc43)cc2OC)cc1`: 110% (inactive); for `CCNC(=O)Oc1ccc(/C(=C(/C)c2ccccc2)c2ccc(OCCN3CCCCCC3)cc2)cc1`: 26.6% (inactive); for `COc1cc(/C=N/NC(=O)c2cn(C3CC3)c3c(OC)c(N4CC5CCCNC5C4)c(F)cc3c2=O)ccc1O` (stereo not given): 99.4% (inactive).
In the case of `CC(C)c1ccc(NCc2cn(-c3ccc(C(=O)O)cc3)nc2-c2cc(C(F)(F)F)cc(C(F)(F)F)c2)cc1`, the growth was 90% (inactive).
The same measure for `CC(=O)O[C@@H]1C(=O)N(c2cnccn2)[C@H]1c1ccccc1[N+](=O)[O-]`: -20.2% (active); for `C=C1CC[C@@H]2[C@]3(C)COC(c4ccccc4)O[C@@H]3CC[C@@]2(C)[C@@H]1C/C=C1/C(=O)OC[C@H]1O` (stereo not given in full): 109% (inactive); for `Nc1cc(F)ccc1NC(=O)c1ccc(NC(=O)C/C=C/c2cccnc2)cc1`: 43.2% (inactive).
The result for `CCc1nn2c(C)cc(C)nc2c1Cc1ccc(/C=C/CN2CCN(CCOCCOCCN3CCN(C/C=C/c4ccc(Cc5c(CC)nn6c(C)cc(C)nc56)cc4)CC3)CC2)cc1` reads 69.7% (inactive); that for `COc1ccc(NC(=O)CSc2nnc(-c3ccc4nc(-c5ccccc5)[nH]c4c3)o2)cc1`, 98% (inactive); that for `COc1ccc(N2C(=O)c3cc(Cl)ccc3NC2SCc2ccccc2)cc1` (stereo not given), 84.7% (inactive).
Turning to `O=C(CSc1nc2ccccc2c(=O)n1-c1ccccc1)Nc1ccc(-c2nc3ccc([N+](=O)[O-])cc3[nH]2)cc1`, the growth was 77.8% (inactive).
The same measure for `O=C(NCCn1ccnc1)c1ccc(-c2nc3ccc4[nH]ncc4c3c3c2CCCC3)cc1`: 73.5% (inactive).
The result for `CCCC(=O)NC(c1cccnc1)c1cc(C(C)(C)C)c2cccnc2c1O` (stereo not given) reads 13.6% (inactive).
The same measure for `NC(N)=Nc1ccc(Oc2cccc(Nc3ccc(Cl)cc3)c2)cn1`: -4.07% (active).
As to `O=C(CN1CCN(c2cc(=O)[nH]c3ccc(F)cc23)CC1)Nc1ccc(Cl)cc1`, the growth was 54.9% (inactive).
With `C=C(C=O)[C@@H]1CC[C@]2(C)[C@H](C(=O)C=C3[C@H]4C[C@](C)(C(=O)OC)CC[C@]4(C)CC[C@]32C)[C@@]1(C)CCC#N`, the growth was 115% (inactive).
